“And” between values parts separate entries of the source, which are not always exact repeats. Identical values can stand only once. Some structures have more than one record in an assay (separate samples or runs), and their calls can disagree. The source made the active and inactive calls. Rule for the calls: active = hit-call score of the fitted dose curve at least 0.9, where 1 is the maximum; inactive = score below 0.9.

Our source for the outcome and AC50 values is PubChem BioAssay (EPA / NIEHS).

Common to all, as to settings: mRNA level, 48 h; actives raise or lower the signal
Read-out in one experiment: BCL2L11 (gene 10018)
Nature of the experiment: LTEA_HepaRG_BCL2L11: Life Technologies and Expression Analysis (LTEA) Assay for Bcl-2 (BCL2L11) gene using HepaRG (AID 2283473). The procedure, abridged:
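Differentiated human HepaRG cells were exposed 48 h in serum-free induction medium to eight half-log concentrations up to 100 uM in 0.5% DMSO, in duplicate. BCL2L11 mRNA was quantified by TaqMan qRT-PCR, normalized to ACTB, GAPDH and POLR2A; induction or repression fitted versus DMSO.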

Read-out in experiment [1]: Apolipoprotein A-V (APOA5) gene, APOA5 (gene 116519)
Nature of the experiment: LTEA_HepaRG_APOA5: Life Technologies and Expression Analysis (LTEA) Assay for Apolipoprotein A-V (APOA5) gene using HepaRG (AID 2283474). The procedure, abridged: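 Differentiated HepaRG cells in serum-free induction medium, exposed 48 h in duplicate to eight half-log concentrations topping at 100 uM (0.5% DMSO). APOA5 mRNA by Fluidigm TaqMan qRT-PCR, normalized to ACTB, GAPDH and POLR2A; bidirectional fit versus DMSO.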

Read-out in experiment [2]: Bcl-2 (BID) gene, BID (gene 637)
Description: LTEA_HepaRG_BID: Life Technologies and Expression Analysis (LTEA) Assay for Bcl-2 (BID) gene using HepaRG (AID 2283476). In a few lines: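 Duplicate 48 h treatments of HepaRG cells in serum-free induction medium spanned 100 uM downward in half-log steps, 0.5% DMSO. Transcript change quantified by qRT-PCR against three housekeeping genes, fitted up or down versus DMSO.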

Read-out in a further experiment: Caspase-3 (Homo sapiens) (UniProt P42574)
Description: LTEA_HepaRG_CASP3: Life Technologies and Expression Analysis (LTEA) Assay for cysteine-aspartic acid protease (CASP3) using HepaRG (AID 2283477). In a few lines:
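Differentiated HepaRG cells, plated 48 h, were treated in duplicate in serum-free induction medium for 48 h with eight half-log concentrations up to 100 uM in 0.5% DMSO. CASP3 mRNA measured by qRT-PCR, normalized to ACTB, GAPDH, POLR2A.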

Read-out in experiment [3]: Cytochrome P450 (CYP24A1), CYP24A1 (gene 1591)
Description: LTEA_HepaRG_CYP24A1: Life Technologies and Expression Analysis (LTEA) Assay for Cytochrome P450 (CYP24A1) using HepaRG (AID 2283478). The procedure, abridged: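 HepaRG cells plated 48 h, then exposed in duplicate in serum-free induction medium for 48 h to 8-point half-log series from 100 uM in 0.5% DMSO. CYP24A1 mRNA by Fluidigm qRT-PCR, normalized to ACTB, GAPDH, POLR2A; bidirectional fit versus DMSO.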

Read-out in experiment [4]: Cytochrome P450 (CYP1A2), CYP1A2 (gene 1544)
Description: LTEA_HepaRG_CYP1A2: Life Technologies and Expression Analysis (LTEA) Assay for Cytochrome P450 (CYP1A2) using HepaRG (AID 2283479). In a few lines:
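Differentiated human HepaRG cells in serum-free induction medium exposed 48 hours in duplicate to 8 half-log concentrations from 100 uM, 0.5% DMSO. CYP1A2 mRNA quantified by qRT-PCR, normalized to ACTB, GAPDH and POLR2A; bidirectional fitting versus DMSO.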

Read-out in experiment [5]: cysteine-aspartic acid protease (CASP8), CASP8 (gene 841)
Description: LTEA_HepaRG_CASP8: Life Technologies and Expression Analysis (LTEA) Assay for cysteine-aspartic acid protease (CASP8) using HepaRG (AID 2283480). The procedure, abridged:
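Concentration-response in duplicate up to 100 uM (half-log steps, 0.5% DMSO) on differentiated HepaRG cultures for 48 h. Expression change of CASP8 mRNA is determined by TaqMan qRT-PCR with housekeeping-gene normalization.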

Read-out in experiment [6]: Cytochrome P450 (CYP2B6), CYP2B6 (gene 1555)
Nature of the experiment: LTEA_HepaRG_CYP2B6: Life Technologies and Expression Analysis (LTEA) Assay for Cytochrome P450 (CYP2B6) using HepaRG (AID 2283481). The procedure, abridged: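 Differentiated human HepaRG cells in serum-free induction medium, dosed in duplicate for 48 h over 8 half-log concentrations topping at 100 uM (0.5% DMSO). CYP2B6 mRNA measured by TaqMan qRT-PCR, normalized to ACTB, GAPDH, POLR2A; bidirectional fit versus DMSO.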

Read-out in experiment [7]: Cytochrome P450 2C19 (Homo sapiens) (UniProt P33261)
Description: LTEA_HepaRG_CYP2C19: Life Technologies and Expression Analysis (LTEA) Assay for CYP2C19 using HepaRG (AID 2283482). In a few lines: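 Differentiated HepaRG cells in serum-free induction medium exposed 48 h in duplicate, 8 concentrations from 100 uM by half-log steps in 0.5% DMSO. CYP2C19 mRNA measured by TaqMan qRT-PCR, normalized to ACTB, GAPDH, POLR2A. Bidirectional fit versus DMSO.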

Read-out in experiment [8]: Apoptosis regulator Bcl-2 (Homo sapiens) (UniProt P10415)
Description: LTEA_HepaRG_BCL2: Life Technologies and Expression Analysis (LTEA) Assay for Bcl-2 gene using HepaRG (AID 2283475). In a few lines: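 qRT-PCR of BCL2 transcript, normalized to three housekeeping genes (ACTB, GAPDH, POLR2A), after 48 h chemical exposure of HepaRG cells; concentrations top 100 uM with half-log dilutions, 0.5% DMSO vehicle, duplicates; changes up or down fitted relative to vehicle.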

Apoptosis regulator Bcl-2 (Homo sapiens), sequence (P10415 whole entry, looked up): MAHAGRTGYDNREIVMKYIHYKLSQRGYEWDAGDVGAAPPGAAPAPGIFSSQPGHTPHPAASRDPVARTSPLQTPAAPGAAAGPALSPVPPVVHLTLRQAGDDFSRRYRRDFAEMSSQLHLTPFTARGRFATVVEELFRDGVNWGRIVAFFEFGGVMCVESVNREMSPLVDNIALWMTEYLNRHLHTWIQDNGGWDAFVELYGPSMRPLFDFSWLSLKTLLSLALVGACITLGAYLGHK
Cytochrome P450 2C19 (Homo sapiens), sequence (P33261 whole entry, looked up): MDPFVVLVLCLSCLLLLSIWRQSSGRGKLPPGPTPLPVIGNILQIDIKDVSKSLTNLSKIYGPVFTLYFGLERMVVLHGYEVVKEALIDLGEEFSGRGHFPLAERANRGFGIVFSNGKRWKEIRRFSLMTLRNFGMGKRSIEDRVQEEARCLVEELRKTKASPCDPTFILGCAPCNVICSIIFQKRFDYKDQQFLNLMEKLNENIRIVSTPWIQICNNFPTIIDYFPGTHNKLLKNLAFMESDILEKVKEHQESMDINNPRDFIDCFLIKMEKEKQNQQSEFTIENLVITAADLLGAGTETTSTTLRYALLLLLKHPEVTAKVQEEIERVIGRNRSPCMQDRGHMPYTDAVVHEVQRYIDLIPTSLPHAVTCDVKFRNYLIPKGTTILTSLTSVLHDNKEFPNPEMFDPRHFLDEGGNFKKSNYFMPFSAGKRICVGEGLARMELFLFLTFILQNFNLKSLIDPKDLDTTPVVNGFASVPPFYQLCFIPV
Caspase-3 (Homo sapiens), sequence (P42574 whole entry, looked up): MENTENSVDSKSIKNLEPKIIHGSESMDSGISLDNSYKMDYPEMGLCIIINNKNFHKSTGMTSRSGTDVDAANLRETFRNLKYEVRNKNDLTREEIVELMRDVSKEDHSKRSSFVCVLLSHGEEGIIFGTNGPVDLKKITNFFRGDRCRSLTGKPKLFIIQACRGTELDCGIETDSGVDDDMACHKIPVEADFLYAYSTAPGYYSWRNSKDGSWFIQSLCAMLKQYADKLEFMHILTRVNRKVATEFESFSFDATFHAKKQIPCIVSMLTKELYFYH

By AC50 is commonly meant the concentration at which the activity in the assay is half-maximal. Regarding `CCCN(CCC)c1c([N+](=O)[O-])cc(C(F)(F)F)cc1[N+](=O)[O-]`, the call (in the experiment with BCL2L11 (gene 10018); in experiment [1]; in experiment [2]; with Caspase-3 (Homo sapiens); in experiment [3]; in experiment [5]) was inactive. In addition, the molecule was called inactive in experiment [7]. The results for the AC50 in [4] and in experiment [6] were 32.3 µM (active) and 50 µM (active), respectively.

Consider `CC1(c2ccc(Oc3ccccc3)cc2)OC(=O)N(Nc2ccccc2)C1=O` (centres undefined), for which the AC50 is 11.7 µM (active) with BCL2L11 (gene 10018); 28.3 µM (active) in [1]; 50.2 µM (active) in experiment [4]; 11.7 µM (active) in experiment [5]; 8.83 µM (active) in experiment [6]; 26.3 µM (active) in [7]. Besides, the molecule was called inactive (in [2]; with Caspase-3 (Homo sapiens); in experiment [3]).

With `CC(C)(C)C(O)C(Oc1ccc(Cl)cc1)n1cncn1` (centres undefined), the call (with BCL2L11 (gene 10018); in [1]; in experiment [2]; with Caspase-3 (Homo sapiens); in experiment [3]; in [5]) was inactive. The AC50 in [1] is 50 µM (active); in [4], 22.2 µM (active) and 36.8 µM (active) and 32.8 µM (active); in experiment [6] it was 2.21 µM (active) and 3.37 µM (active) and 1.68 µM (active); in [7], 2.61 µM (active) and 3.24 µM (active) and 1.89 µM (active).

On to `N#CN`, for which the result (in the experiment with BCL2L11 (gene 10018); in experiment [1]; in [2]; in the experiment with Caspase-3 (Homo sapiens); in [3]; in [4]) was inactive. In addition, the molecule was classed as inactive in experiment [5], in experiment [6] and in experiment [7].

As for `O=C(O)CCCOc1ccc(Cl)cc1Cl`, the molecule was classed as inactive (with BCL2L11 (gene 10018); in experiment [1]; in experiment [2]; in the experiment with Caspase-3 (Homo sapiens); in experiment [3]; in experiment [5]). Further, the AC50 in experiment [4] is 73.8 µM (active); in experiment [6] it was 15.2 µM (active); in experiment [7], 14 µM (active).

Take `OCCOc1ccccc1`: the molecule was classed as inactive (in the experiment with BCL2L11 (gene 10018); in [1]; in experiment [8]; in experiment [2]; with Caspase-3 (Homo sapiens); in [3]). The outcome in experiment [4], in experiment [5] and in experiment [7] was inactive. Further, the AC50 in [6] is 50 µM (active).

For `O=S(=O)(O)C(F)(F)C(F)(F)C(F)(F)C(F)(F)C(F)(F)C(F)(F)C(F)(F)C(F)(F)F`, the call (in the experiment with BCL2L11 (gene 10018); in experiment [1]; in [2]; in the experiment with Caspase-3 (Homo sapiens); in experiment [3]; in experiment [5]) was inactive. Besides, the call in experiment [7] was inactive. In addition, the AC50 was 34.1 µM (active) in experiment [1]; 22.1 µM (active) with Caspase-3 (Homo sapiens); 0.00316 µM (active) in [3]; 84.5 µM (active) and 10.3 µM (active) and 48 µM (active) in [4]; 34.5 µM (active) in experiment [5]; 88.9 µM (active) [middle of 4 runs] in experiment [6]. Further, in [7], the AC50 was 89.3 µM (active) and 12.1 µM (active) and 11 µM (active).

As for `O=C1c2ccccc2C(=O)N1SC(Cl)(Cl)Cl`, the result (in the experiment with BCL2L11 (gene 10018); in [1]; in [8]; in experiment [2]; with Caspase-3 (Homo sapiens); in [3]) was inactive. The molecule was classed as inactive in experiment [4], in experiment [5], in experiment [6] and in [7].

As for `COc1nn(CSP(=S)(OC)OC)c(=O)s1`, the call (with BCL2L11 (gene 10018); in [1]; in experiment [8]; in experiment [2]; in the experiment with Caspase-3 (Homo sapiens); in experiment [3]) was inactive. Moreover, the outcome in [5] was inactive. Besides, the AC50 was 12.1 µM (active) in experiment [4], 4.94 µM (active) in experiment [6] and 10.6 µM (active) in experiment [7].

With `O=C(NC(=O)c1c(F)cccc1F)Nc1ccc(OC(F)(F)C(F)OC(F)(F)F)c(Cl)c1` (centres undefined), the result (in the experiment with BCL2L11 (gene 10018); in experiment [1]; in experiment [2]; in the experiment with Caspase-3 (Homo sapiens); in experiment [3]; in [5]) was inactive. The molecule was classed as inactive in experiment [6] and in experiment [7]. Further, the AC50 in [4] is 12.3 µM (active).
